85 molecules from publication PMC4336329 (PLoS ONE, 2015) can be followed below.

About 14,000 (4.5%) of roughly 310,000 compounds showed an effect of 50% or more. The effect is printed as a negative number. The full list was thinned out, with strong results kept by preference.
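Note: peak tail current of the secondary pulse compared with the same well before compound.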

Chain of human ether-à-go-go-related gene (hERG) potassium channel (Q12809 whole entry, looked up): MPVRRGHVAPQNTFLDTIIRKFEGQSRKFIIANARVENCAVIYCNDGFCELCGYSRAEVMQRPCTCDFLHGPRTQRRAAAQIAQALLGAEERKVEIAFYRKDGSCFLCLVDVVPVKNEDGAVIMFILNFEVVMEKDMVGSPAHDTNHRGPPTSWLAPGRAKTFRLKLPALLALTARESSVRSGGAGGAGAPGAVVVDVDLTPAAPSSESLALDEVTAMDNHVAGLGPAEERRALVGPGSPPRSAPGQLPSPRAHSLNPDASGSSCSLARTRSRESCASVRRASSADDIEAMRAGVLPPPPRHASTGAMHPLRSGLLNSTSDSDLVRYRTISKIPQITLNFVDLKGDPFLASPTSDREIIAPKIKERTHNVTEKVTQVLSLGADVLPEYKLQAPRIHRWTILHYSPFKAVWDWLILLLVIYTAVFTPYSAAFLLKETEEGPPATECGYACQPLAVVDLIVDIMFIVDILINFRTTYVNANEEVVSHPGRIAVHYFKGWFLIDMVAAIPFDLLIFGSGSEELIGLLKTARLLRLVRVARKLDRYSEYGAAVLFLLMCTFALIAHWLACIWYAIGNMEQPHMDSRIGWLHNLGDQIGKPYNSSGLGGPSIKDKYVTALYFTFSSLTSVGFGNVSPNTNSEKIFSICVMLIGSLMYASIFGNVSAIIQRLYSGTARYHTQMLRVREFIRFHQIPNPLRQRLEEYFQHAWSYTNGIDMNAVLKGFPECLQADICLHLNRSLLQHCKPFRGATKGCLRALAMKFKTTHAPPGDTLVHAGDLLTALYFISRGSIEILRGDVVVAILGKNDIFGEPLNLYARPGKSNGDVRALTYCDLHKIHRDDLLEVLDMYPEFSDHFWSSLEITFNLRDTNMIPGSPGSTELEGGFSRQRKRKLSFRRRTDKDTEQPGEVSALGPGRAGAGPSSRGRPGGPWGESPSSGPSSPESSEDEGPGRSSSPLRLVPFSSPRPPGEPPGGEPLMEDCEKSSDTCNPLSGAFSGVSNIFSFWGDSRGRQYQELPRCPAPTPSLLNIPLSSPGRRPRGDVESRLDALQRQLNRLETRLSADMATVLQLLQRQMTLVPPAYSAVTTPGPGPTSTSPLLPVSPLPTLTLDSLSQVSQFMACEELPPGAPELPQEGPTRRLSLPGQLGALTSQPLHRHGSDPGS

The assay has as its target human ether-à-go-go-related gene (hERG) potassium channel (human, UniProt Q12809). In words: primary screen, population patch clamp on CHO cells stably expressing hERG; higher = less effect of the substance.
Take `Nc1ccc(N=Nc2ccccc2O)c(N)c1`: the “hERG current change (%, negative = inhibition) at 10uM” value is 10.9%.
Under `CC(=O)c1ccc(S(=O)(=O)NC2CC(=O)N(c3ccc4c(c3)OCCO4)C2)cc1` (stereo not shown) stands 5.79%.
As to `O=C(NCCCn1ccnc1)c1cn(-c2ccccc2)nc1-c1ccc(F)cc1`, the “hERG current change (%, negative = inhibition) at 10uM” value is listed as -64%.
For `CCOc1ccc(CC2CC(=O)NC2=O)cc1` (stereo not shown), the “hERG current change (%, negative = inhibition) at 10uM” value is 12.5%.
Turning to `COc1ccccc1N1CCN(C(=O)CCc2c[nH]c3ccccc23)CC1`, the “hERG current change (%, negative = inhibition) at 10uM” value is reported as 3.69%.
For `COc1cccc(NC(=O)N2CCN(c3cccc(C)c3)C(C)C2)c1` (stereo not shown), the “hERG current change (%, negative = inhibition) at 10uM” value is given as -16%.
Take `O=C(Oc1c(-c2ccccc2)c(=O)n2c3c(cccc13)CC2)c1ccco1`: the “hERG current change (%, negative = inhibition) at 10uM” value is recorded as -62%.
For `COc1ccc(Cl)cc1NC(=O)CN(C)CC(=O)Nc1cc(OC)c(OC)c(OC)c1`, the “hERG current change (%, negative = inhibition) at 10uM” value is reported as -8.72%.
With `COc1ccc2c(C)cc(N3CCN(Cc4ccccc4)CC3)nc2c1`, the “hERG current change (%, negative = inhibition) at 10uM” value amounted to -29.6%.
Regarding `O=C(c1ccccc1)N1CCN(c2ccc(Cl)cc2)CC1`, the “hERG current change (%, negative = inhibition) at 10uM” value was -25.1%.
With `CCOC(=O)c1cn(Cc2ccccc2)nc1-c1ccccc1`, the “hERG current change (%, negative = inhibition) at 10uM” value was -8.37%.
As for `O=c1cc(CSc2ccc(Cl)cc2)nc(-c2ccccc2)[nH]1`, the “hERG current change (%, negative = inhibition) at 10uM” value is -59.7%.
Under `CCCCNc1ccc(S(=O)(=O)c2cccc([N+](=O)[O-])c2)cc1[N+](=O)[O-]` stands -22.2%; under `COc1ccc(NC(=O)C23CC4CC(C2)CC(n2cnc(Br)n2)(C4)C3)cc1Cl`, 3.08%; under `O=C(NC1CCCCC1)N1CCc2[nH]c3ccccc3c2C1`, 3.15%.
Under `Cc1ccccc1OCC(=O)N/N=C/c1cccc(Oc2ccc([N+](=O)[O-])cc2[N+](=O)[O-])c1` stands 5.59%; under `COc1ccc(Cl)cc1C(=O)Nc1ccccc1N1CCN(C(=O)C(C)C)CC1`, -74%.
As to `O=C(NCCS(=O)(=O)N1CCN(c2cccc(Cl)c2)CC1)c1ccco1`, the “hERG current change (%, negative = inhibition) at 10uM” value is -73.8%.
Turning to `COC(=O)c1ccc(CN2CCN(Cc3ccccc3)C(CCO)C2)cc1` (stereo not shown), the “hERG current change (%, negative = inhibition) at 10uM” value is given as -16.5%.
Under `CC(=O)Nc1nc(CC(C)C)cc(-c2ccccc2)c1C#N` stands 4.98%.
Regarding `CC(C)Cc1oc(C(=O)O)cc1CN.Cl`, the “hERG current change (%, negative = inhibition) at 10uM” value was -4.32%.
As to `Cc1cccc(NC(=O)c2ccc3c(c2)C(=O)N(c2ccccc2C)C3=O)n1`, the “hERG current change (%, negative = inhibition) at 10uM” value is reported as -10.5%.
Under `CCOc1ccc(NC(=O)c2ccc(NC(=S)NC3CCCCC3)cc2)cc1` stands 20.9%.
The same measure for `COc1ccc(-n2c(SCC(=O)Nc3nccs3)nnc2-c2ccccc2)cc1`: -62.5%; for `COc1ccc(OC)c(NC(=O)Cn2cnc3c(cnn3-c3ccccc3)c2=O)c1`: -12.8%.
For the molecule `Cc1csc(CNC(=O)c2ccc(OC3CCN(CCc4ccccc4)CC3)cc2)n1`, the “hERG current change (%, negative = inhibition) at 10uM” value was -55.3%.
The same measure for `COc1ccc(N2CCN(C(=O)C(NC(=O)c3c(F)cccc3F)C(C)C)CC2)cc1` (stereo not shown): 10.5%; for `O=C(NCCc1ccccc1)c1ccc(CS(=O)(=O)c2ccc(Br)cc2)o1`: 10.2%.
Turning to `CCCOc1ccc(NC2=CC(=O)CC(C)(C)C2)cc1`, the “hERG current change (%, negative = inhibition) at 10uM” value is recorded as 1.89%.
On to `O=C(Nc1nnc(-c2ccccc2Cl)s1)c1ccccc1F`, for which the “hERG current change (%, negative = inhibition) at 10uM” value was found to be 10.9%.
For the molecule `O=C(O)CC(CC(=O)Nc1ccccc1C(=O)O)c1ccccc1` (stereo not shown), the “hERG current change (%, negative = inhibition) at 10uM” value is on record as 3.3%.
`CCOC(=O)c1[nH]ncc1CN1CCCC(C(=O)c2cccc(Cl)c2)C1` (stereo not shown): the “hERG current change (%, negative = inhibition) at 10uM” value is on record as -22.6%.
`CCOc1ccc(S(=O)(=O)Nc2ccc(C(=O)NCc3ccncc3)cc2)cc1`: the “hERG current change (%, negative = inhibition) at 10uM” value is reported as -22.2%.
Regarding `N#Cc1ccccc1OCC(=O)NNC(=O)c1ccncc1`, the “hERG current change (%, negative = inhibition) at 10uM” value is 9.65%.
The same measure for `Cc1[nH]n(-c2ccc([N+](=O)[O-])cc2)c(=O)c1C=NCCc1c(C)[nH]c2ccccc12`: 1.38%; for `CCOC(=O)Cn1nnnc1CN(Cc1ccccc1)Cc1cc2cc(CC)ccc2[nH]c1=O`: -11.2%; for `COc1cc2c(C(=O)N3CCN(c4cccc(Cl)c4)CC3)cn(CC(C)C)c(=O)c2cc1OC`: -63.6%.
Regarding `CCNc1c(NCC)c(=O)c1=O`, the “hERG current change (%, negative = inhibition) at 10uM” value is on record as 15.2%.
As to `CCOc1cc(C(=S)N2CCCC2)ccc1OC(=O)Cc1ccc(F)cc1`, the “hERG current change (%, negative = inhibition) at 10uM” value is reported as 7.36%.
Regarding `COC(=O)CNC(=O)CNC(=O)Nc1ccccc1Cl`, the “hERG current change (%, negative = inhibition) at 10uM” value came out at 9.2%.
As for `Cc1cc(C)n(-c2cc(N3CCN(S(=O)(=O)c4ccc(Cl)cc4)CC3)ccc2[N+](=O)[O-])n1`, the “hERG current change (%, negative = inhibition) at 10uM” value is on record as -32.8%.
The same measure for `CN(C)C(CNC(=O)/C=C/c1cccc(Cl)c1)c1ccccc1` (stereo not shown): -19.2%; for `Cc1cc(C)n(-c2nc(C)nc(NCc3ccccc3)n2)n1`: -86.9%; for `O=[N+]([O-])c1ccccc1S(=O)(=O)Oc1ccc(/C=N/n2cnnc2)cc1`: -40.6%.
For `Cc1c(C(=O)Nc2c(F)cccc2F)sc2ncn(CC(=O)N3CCCCC3)c(=O)c12`, the “hERG current change (%, negative = inhibition) at 10uM” value is 3.98%.
For `CCCn1c2ccccc2c2cnn(CC(=O)NCCCN3CCCCC3CC)c(=O)c21` (stereo not shown), the “hERG current change (%, negative = inhibition) at 10uM” value is on record as -62.2%.
With `Cc1ccc(C)c(N2CCN(CCCNC(=O)Cn3cc4c(n3)CCC(C)C4)CC2)c1` (stereo not shown), the “hERG current change (%, negative = inhibition) at 10uM” value was -63.4%.
For `Cc1ccc(C2(C)NC(=O)N(CC(=O)Nc3ccccc3C(=O)N3CCCCC3)C2=O)cc1` (stereo not shown), the “hERG current change (%, negative = inhibition) at 10uM” value is recorded as 6.74%.
For `Cc1cccc(C)c1NC(=O)CN(C)C(=O)C1CCN(c2ncnc3sc(C)c(C)c23)CC1`, the “hERG current change (%, negative = inhibition) at 10uM” value was -46.7%.
For the molecule `COc1ccc(C2C=C(c3ccccc3)Nc3ncnn32)cc1` (stereo not shown), the “hERG current change (%, negative = inhibition) at 10uM” value is on record as -57.4%.
Turning to `C/C(N)=C(/C#N)C(=O)COC(=O)c1cccc2ccccc12`, the “hERG current change (%, negative = inhibition) at 10uM” value is given as -8.17%.
Under `CCn1c(SCc2ccc(C(=O)Nc3nccs3)cc2)nnc1-c1ccc(NC(C)=O)cc1` stands 1.21%; under `Cn1c(=O)c2ccccc2n(Cc2ccccc2Cl)c1=O`, 0.661%.
In the case of `CCN(CC)CCOc1ccc2nc(N(C)C)sc2c1.Cl`, the “hERG current change (%, negative = inhibition) at 10uM” value was 11.1%.
As for `CCOC(=O)CSc1nnc(NC(=O)NC(C)C)s1`, the “hERG current change (%, negative = inhibition) at 10uM” value was 5.74%.
Take `CCOc1ccc(N=C2Sc3nc4ccc(C)cc4cc3CN2CCOC)cc1`: the “hERG current change (%, negative = inhibition) at 10uM” value is 41.4%.
`C/C(=C\C(=O)c1ccccc1)NCc1ccc(F)cc1`: the “hERG current change (%, negative = inhibition) at 10uM” value is -22.7%.
The same measure for `Cc1ccc2c(c1)C1CN(C)CCC1N2C(=O)COc1ccc(S(=O)(=O)N2CCOCC2)cc1` (stereo not shown): -15.8%.
`Cc1ccc(N2CC(C(=O)Nc3nnc(SCCN4CCOCC4)s3)CC2=O)cc1C` (stereo not shown): the “hERG current change (%, negative = inhibition) at 10uM” value is on record as 20.7%.
As for `O=C(/C=C/c1ccco1)NC(=S)Nc1ccc(O)c(-c2nc3ccccc3s2)c1`, the “hERG current change (%, negative = inhibition) at 10uM” value is 13.2%.
Regarding `CC1CCN(C(=O)CNC(=O)Cc2ccccc2)CC1`, the “hERG current change (%, negative = inhibition) at 10uM” value amounted to 9.53%.
Under `COc1ccc(Nc2nc(N)nc(CN3CCc4ccccc4C3)n2)cc1` stands -56.4%; under `OC(COc1cccc2ccccc12)CN1CCCC1` (stereo not shown), -29.4%; under `O=C(NC1Cc2ccccc2C1)c1cc(COc2ccc(F)cc2Cl)on1`, 13.3%.
In the case of `Cc1cc2nnc(SCC(=O)Nc3cc(S(=O)(=O)N4CCOCC4)ccc3Cl)n2c2ccccc12`, the “hERG current change (%, negative = inhibition) at 10uM” value is recorded as -20.5%.
The same measure for `Cc1cc(OCC(=O)OCC(=O)NC2CCCCC2C)ccc1Cl` (stereo not shown): 0.466%; for `COc1ccc(N2CCN(C(=O)c3cc4c(C)nc5ccccc5c4o3)CC2)cc1`: -47%.
Under `CCC(C)c1ccccc1N1CC(C(=O)NCCC2=CCCCC2)CC1=O` (stereo not shown) stands 8.97%.
Turning to `CC1CCN(C(=S)Nc2cccc(S(=O)(=O)N(C)C)c2)CC1`, the “hERG current change (%, negative = inhibition) at 10uM” value turned out to be 11.1%.
For the molecule `COc1ccc(/C=C/CN2CCN(Cc3ccc(F)cc3)C(CCO)C2)cc1` (stereo not shown), the “hERG current change (%, negative = inhibition) at 10uM” value is given as -58.5%.
In the case of `Cc1cc(NCCc2ccccc2F)n2ncnc2n1`, the “hERG current change (%, negative = inhibition) at 10uM” value is recorded as -1.21%.
With `Cc1ccc(S(=O)(=O)NCCCCCC(=O)N(C)C)cc1`, the “hERG current change (%, negative = inhibition) at 10uM” value worked out at 6.32%.
With `CCC(=O)NC(=S)Nc1ccc(NC(=O)COc2ccc(Cl)cc2Cl)cc1`, the “hERG current change (%, negative = inhibition) at 10uM” value is reported as 10.7%.
In the case of `COc1ccc(CC(=O)Nc2cccc(-c3ccc4nnc(C)n4n3)c2)cc1OC`, the “hERG current change (%, negative = inhibition) at 10uM” value was determined as -0.118%.
For the molecule `CC1CCCN(CCOc2cccc(Oc3ccccc3)c2)C1.O=C(O)C(=O)O` (stereo not shown), the “hERG current change (%, negative = inhibition) at 10uM” value is -64.7%.
`COc1ccc(NC(=O)C2CCCN(c3c4c(nc5ncnn35)CCC4)C2)cc1OC` (stereo not shown): the “hERG current change (%, negative = inhibition) at 10uM” value is given as -11.7%.
The same measure for `CCOC(=O)C1(Cc2ccc(Cl)cc2)CCN(C(=O)c2cc(C)nc(C)n2)CC1`: -38.1%; for `Cc1ccc(-c2cnn(-c3cccc([N+](=O)[O-])c3)c2N)cc1`: -24.1%; for `CCOC(=O)C1(CCOc2ccccc2)CCN(Cc2ccncc2)CC1`: -52%.
Regarding `COc1ccc(C(=O)OCC(=O)c2ccc(C3CCCCC3)cc2)cc1`, the “hERG current change (%, negative = inhibition) at 10uM” value is listed as 5.66%.
`CCN(CC)CCN1c2ccccc2Sc2ccccc21.O=C(O)C(=O)O`: the “hERG current change (%, negative = inhibition) at 10uM” value is recorded as -41.3%.
Consider `CCOC(=O)c1c(NC(=O)CCS(=O)(=O)c2ccccc2)sc2c1CCN(C(C)C)C2.Cl`, for which the “hERG current change (%, negative = inhibition) at 10uM” value is -72.4%.
Take `CCc1ccc(NC(=O)CS(=O)CC(=O)NC(C)CCc2ccco2)cc1` (stereo not shown): the “hERG current change (%, negative = inhibition) at 10uM” value turned out to be 9.65%.
With `Cc1cc(NC(=O)CSCc2ccc([N+](=O)[O-])cc2)no1`, the “hERG current change (%, negative = inhibition) at 10uM” value is on record as -1.21%.
For `O=[N+]([O-])c1ccc(Sc2ncc3ccccn23)nc1`, the “hERG current change (%, negative = inhibition) at 10uM” value is given as -51.6%.
